Screens: PubChem BioAssay, The Scripps Research Institute Molecular Screening Center
TEAD-YAP inh: TEAD-YAP interaction inhibition; HEK-TIYL cells, TEAD-Gal4/YAP UAS-luciferase luminescence; inhibition, % at 9.12 µM; 1.4% of 640,000 active; in the data active = inhibition above about 32%
MITF primary: human MITF inhibition, primary screen; O75030; AlphaScreen MITF homodimerization, bead proximity signal; inhibition, % at 2.6 µM; 0.91% of 650,000 active; AID 1259374; in the data active = inhibition above about 50%
FBW7 act: activators of human E3 ligase FBW7; Q969H0; AlphaScreen FBW7–phospho-cyclin E peptide binding, activator screen; normalized activity (activation), % at 26.1 µM; 0.13% of 650,000 active; in the data active = normalized activity above about 1.9%;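 also: purified mutant Fbw7 with reduced substrate affinity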
GPR151 ag: activators of human GPR151 | PathHunter beta-arrestin GPR151 cells, luminescence | Q8TDV0 | 1% of 650,000 active | activation, % at 11.2 µM; in the data active = activation above about 4.9%
GPR151 conf act: confirmation of human GPR151 activators; shares compounds with GPR151 ag; 6,700 tested, under 10 active; activation, % at 11.2 µM; AID 1508609; GPR151 PathHunter beta-arrestin cells, luminescence, 90 min; % of EA-reagent control over plate median;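 active = mean percent activation across replicates above the confirmation screen cutoff of 4.91%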
GPR119 counter: activates human GPR119 in a GPR151 counter-screen. shares compounds with GPR151 ag. GPR119 PathHunter beta-arrestin cells, luminescence, 90 min; 0 = compound-well median, 100 = enzyme-acceptor control. activation, % at 11.2 µM. 0.3% of 6,700 active. AID 1508611;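 active = mean percent activation in the counterscreen above 29.09%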;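 also: counterscreen on off-target GPR119 to flag nonselective hits from the GPR151 activator screen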
Target sequence (Q8TDV5 whole entry, looked up): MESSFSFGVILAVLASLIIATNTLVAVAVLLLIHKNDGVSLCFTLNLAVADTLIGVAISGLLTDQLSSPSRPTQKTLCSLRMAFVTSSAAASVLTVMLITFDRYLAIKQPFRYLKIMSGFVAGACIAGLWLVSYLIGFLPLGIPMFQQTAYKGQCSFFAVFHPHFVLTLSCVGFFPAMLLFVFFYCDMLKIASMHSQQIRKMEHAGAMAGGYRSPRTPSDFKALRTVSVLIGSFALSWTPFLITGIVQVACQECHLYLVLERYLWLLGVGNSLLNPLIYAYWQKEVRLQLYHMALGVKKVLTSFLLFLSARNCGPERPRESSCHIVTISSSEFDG
Each line names hits and unclear results; the compound was inactive in the other large screens (follow-up assays come after a bar, where shown). A selection: hits, their analogues and other compounds. The true share with any hit is near 3.5%.

O=C1CCCN1CCn1cnc2c(Nc3ccc4c(c3)OCO4)nc(N3CCN(Cc4ccc5c(c4)OCO5)CC3)nc21	GPR151 ag 5.1 | GPR151 conf act inactive | GPR119 counter inactive
C=C(C)c1cccc(C(C)(C)NC(=O)Nc2ccc(C(C)=O)cc2)c1	none
C/C(=N\Nc1cc(-n2cc(C)cn2)ncn1)c1cccc([N+](=O)[O-])c1	GPR151 ag 19 | GPR151 conf act inactive | GPR119 counter inactive
CC(=O)N1CN(CCC(C)C)Cc2c1sc1c2CCCC1	none
O=C(CC(=O)N/N=C/c1c(F)cccc1Cl)NCCc1ccccc1	GPR151 ag 5.6 | GPR151 conf act inactive | GPR119 counter inactive
O=C(c1ccccc1Cl)n1c(Cc2ccccc2)nc2ccccc21	none
COc1cccc2cc(-c3csc(NC(=O)CCC(=O)N4CCC(C(N)=O)CC4)n3)c(=O)oc12	GPR151 ag 5.2 | GPR151 conf act inactive | GPR119 counter inactive
CCOc1ccccc1CN1CCN(Cc2cc(F)cc(F)c2)CC1CCO (stereo not given)	none
N#Cc1ccc(/C=N/NC(=S)NCc2ccccc2)cc1	none
O=[N+]([O-])c1ccc(NC(=S)Nc2ccccc2)c(O)c1	none
CCN(CC)c1ncnc2sc(C(=O)Nc3ccc(C)c(F)c3)c(C)c12	GPR151 ag 9.1 | GPR151 conf act inactive | GPR119 counter inactive
O=C(O)CN1C(=O)c2cccc3c(Cl)cc(Br)c1c23	none
COc1ccc(-c2cc(C(=O)N(C)Cc3ccccc3)on2)cc1OC	GPR151 ag 5.9 | GPR151 conf act inactive | GPR119 counter inactive
COCCNC(=O)[C@@H]1C[C@H](NCc2ccccc2Cl)CN1C1Cc2ccccc2C1	GPR151 ag 6.4 | GPR151 conf act inactive | GPR119 counter inactive
CC(C)Oc1ccc(C(=O)NCCC(=O)O)cc1	none
CCCNc1ncnc2c1nc(NCCCN1CCCC1=O)n2C(C)C	none
COc1cccc(-c2cc(C(=O)NCCCn3ccnc3)c3ccccc3n2)c1	GPR151 ag 7.2 | GPR151 conf act inactive | GPR119 counter inactive
COc1cccc(C(=O)/C=C/Nc2cc(Cl)ccc2OC)c1	none
O=C(COC(=O)c1cc(S(=O)(=O)N2CCOCC2)ccc1F)Nc1cccc(F)c1	GPR151 ag 6.5 | GPR151 conf act inactive | GPR119 counter inactive
Cn1c(C(=O)Nc2ccc(Oc3ccccc3)cc2)cc2c(=O)n3ccccc3nc21	GPR151 ag 5.9 | GPR151 conf act inactive | GPR119 counter inactive
Fc1ccc(N2CN(Cc3ccco3)CNC2=S)cc1	none
CC(=O)c1ccc(OC(=O)c2cccc(Br)c2)cc1	GPR151 ag 17 | GPR151 conf act inactive | GPR119 counter inactive
O=C(COc1ccccc1)Nc1ccccc1NC(=O)COc1ccccc1	GPR151 ag 5.8 | GPR151 conf act inactive | GPR119 counter inactive
O=C(O)C1CCCCC1C(=O)NC1CCCC1 (stereo not given)	none
COc1ccc(N(/C=C2\Sc3ccccc3C2=O)C(=O)c2ccco2)cc1	none
COc1ccc2c(c1)OC(C)CN(CC(=O)NCC(c1cccnc1)N1CCCCC1)C2 (stereo not given)	none
CCc1ccccc1NC(=O)CSc1nc2ccccc2c(=O)n1CCNC(C)=O	none
O=C(CC1C(=O)NCCN1Cc1ccc2ccccc2c1)NCCN1CCCCC1=O (stereo not given)	none
Cc1ccc(N(CC(O)Cn2c3ccccc3c3ccccc32)S(=O)(=O)c2ccccc2)cc1 (stereo not given)	GPR151 ag 6.2 | GPR151 conf act inactive | GPR119 counter inactive
O=C(Nc1c(F)cc(F)cc1Br)c1cc(S(=O)(=O)NC2CCCC2)ccc1F	none
Cc1oc(-c2ccccc2)nc1C(=O)O	GPR151 ag 5.0 | GPR151 conf act inactive | GPR119 counter inactive
CCOC(=O)N1CCN(C(=O)Cn2nnnc2CN(C)C(C)C)CC1	GPR151 ag 5.2 | GPR151 conf act inactive | GPR119 counter inactive
Cc1ccc(/C=C/C(=O)Nc2cccc(Cl)c2C)o1	none
O=C(COC(=O)c1ccc2c(c1[N+](=O)[O-])C(=O)c1ccccc1C2=O)NC1CC1	none
Brc1cccc(CNCc2ccncc2)c1	GPR151 ag 13 | GPR151 conf act inactive | GPR119 counter inactive
O=C(C1CCCCC1)N1CCC(c2nc3ccccc3[nH]2)CC1	GPR151 ag 5.8 | GPR151 conf act inactive | GPR119 counter inactive
COC(=O)c1ccc(OCc2cccc(F)c2)c(OC)c1	GPR151 ag 5.9 | GPR151 conf act inactive | GPR119 counter inactive
Brc1cccc(CNCc2cccnc2)c1	none
Cc1nnc(NC(=O)c2ccc3c(c2)C(=O)N(CC2CCCO2)C3=O)s1 (stereo not given)	GPR151 ag 6.9 | GPR151 conf act inactive | GPR119 counter inactive
Cc1ccc(Nc2ncnc(N)c2[N+](=O)[O-])cc1Cl	GPR151 ag 9.1 | GPR151 conf act inactive | GPR119 counter inactive
O=C(Cn1nnc2ccccc2c1=O)NC1CCCC1	none
Cc1cc(C)c(O)c(N=Cc2cc([N+](=O)[O-])ccc2O)c1	none
O=C(Nc1ccc2nn(-c3ccccc3)nc2c1)c1ccc(-c2cccc([N+](=O)[O-])c2)o1	GPR151 ag 5.1 | GPR151 conf act inactive | GPR119 counter inactive
O=C1CCCN1CCCNc1nc(-c2csc3ccccc23)nc2c1ncn2-c1ccccc1	GPR151 ag 5.8 | GPR151 conf act inactive | GPR119 counter inactive
COc1cccc(OCC(=O)NNC(=O)C(C)Oc2ccc(Cl)cc2Cl)c1 (stereo not given)	none
NC(=O)C(=O)NCc1ccc(Cl)cc1	GPR151 ag 5.9 | GPR151 conf act inactive | GPR119 counter inactive
Cc1nn(-c2ccccc2)c(Cl)c1C(=O)Nc1nnc(COc2ccccc2)s1	GPR151 ag 5.5 | GPR151 conf act inactive | GPR119 counter inactive
CC(C)c1ccccc1OCCOCCN1CCN(C)CC1	none
CCn1c(C)[n+](CCOC(C)=O)c2cc(Cl)c(Cl)cc21	none
COc1ccc(C/C(N)=N/OC(=O)Cc2ccccc2)cc1	none
CCOC(=O)CCCN(Cc1ccc(F)cc1)S(=O)(=O)c1ccc(F)c(C)c1	none
C(=N\N1CCN(Cc2cccc3ccccc23)CC1)/c1ccncc1	none
